Consider six compounds from PubChem BioAssay (Tox21).

“And” between values parts separate entries of the source, which are not always exact repeats. Equal entries are not always repeated. Records with an inconclusive call do not appear. A structure can be active in one record and inactive in another. The source made the active and inactive calls. Unless noted, calls follow the shape of the dose curve; as a rule, active = well fitted curve in the direction sought with a large enough effect in the repeat runs; inconclusive = weak or mixed curves; inactive = no such curve, though single readings can be large; an effect the other way counts as inactive or inconclusive.

Experiment [1] deals with Thyrotropin receptor (Homo sapiens) (UniProt P16473). The experiment is described as follows: qHTS assay to identify small molecule agonists of the thyroid stimulating hormone receptor (TSHR) signaling pathway (AID 1224843; calls by dose curve; also: nearly all actives have a fitted effect of over 45% in size; also: potency is read from the fitted curve at half-maximal effect). The method, boiled down:
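A cell-based cAMP HTRF format was run in TSHR-transfected HEK293 cells, 800 per well. Treatment: 30 min, room temperature. Detection: 1 h with labelled cAMP and anti-cAMP cryptate. Concentration-response over 15 points, three replicates.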

Experiment [2] can be described thus: qHTS assay to identify small molecule agonists of the hypoxia (HIF-1) signaling pathway - cell viability counter screen (AID 1224844; calls by dose curve; also: nearly all actives have a fitted effect of over 50% in size). The gist of the method:
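In this counter screen, HRE-bla ME-180 cell viability after 17 hrs of compound exposure at 37C was read by CellTiter-Glo luminescence, multiplexed with the beta-lactamase reporter measurement.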

Experiment [3] can be described thus: qHTS assay to identify small molecule agonists of H2AX (AID 1224845; active = well fitted activation curve with a large enough effect in the signal ratio in the repeat runs, not every such curve was filed as active; the % refers to the signal ratio). The gist of the method: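 Phospho-H2AX Ser139 measured by HTRF (ex 320 nm; em 665 and 620 nm) after 24 hr antibody incubation. Compounds, 15 concentrations, 0.76% DMSO, were applied to CHO-K1 cells for 3hr at 37C before lysis.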
(qHTS replaces the single test concentration by a dilution series.)

Experiment [4] can be described thus: qHTS assay to identify small molecule agonists of the hypoxia (HIF-1) signaling pathway (AID 1224846; active = well fitted activation curve with a large enough effect in the signal ratio in the repeat runs, not every such curve was filed as active; the % refers to the signal ratio). The gist of the method:
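ME-180 HRE-bla reporter cells; compounds in DMSO, 17 h at 37C; read-out beta-lactamase via CCF4-AM FRET.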

Experiment [5] is described as follows: qHTS RealTime-Glo MT Cell Viability Assay in HepG2 cells - 24 hour (AID 1224867). Also: nearly all actives have a fitted effect of over 50% in size. The method, boiled down: (§1)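 Luminescence read-out: viable HepG2 cells reduce a prosubstrate to a NanoLuc substrate, giving a signal proportional to live cell number. Reads taken at 0, 8, 16, 24, 32 and 40 h of compound exposure at 37 C.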
Experiment [6] in a line: qHTS RealTime-Glo MT Cell Viability Assay in HEK293 cells - 32 hour (AID 1224868). Also: top concentration of the series differs between compounds; nearly all actives have a fitted effect of over 50% in size. The method, boiled down: (§2)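 Nonlytic real-time viability readout: viable cells convert prosubstrate to NanoLuc substrate, giving luminescence proportional to live cell number. HEK293, 600 cells/well, compound added after 5 h, continuous culture at 37 C.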
Experiment [7] is described as follows: A CellTox Green Cytotoxicity Assay to monitor cytotoxicity in HEK293 cells - 0 hour (AID 1224869). Also: nearly all actives have a fitted effect of over 50% in size. The gist of the method: (§3)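 Real-time, in one plate: 600 HEK293 cells/well with dead-cell DNA dye, pinned compound after 5 h, 37 C incubation over 40 h; viable cells give no appreciable fluorescence.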
The nature of experiment [8]: qHTS RealTime-Glo MT Cell Viability Assay in HepG2 cells - 40 hour (AID 1224870). Also: nearly all actives have a fitted effect of over 50% in size. The gist of the method: (§4)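 Real-time viability: cells seeded at 600 per well together with NanoLuc and cell-permeant prosubstrate, compounds added after 5 h incubation. Luminescence tracked at 0, 8, 16, 24, 32 and 40 h of exposure.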
A short description of experiment [9]: A CellTox Green Cytotoxicity Assay to monitor cytotoxicity in HEK293 cells - 40 hour (AID 1224871). Also: nearly all actives have a fitted effect of over 45% in size. The gist of the method:
as §3

Experiment [10] can be described thus: qHTS RealTime-Glo MT Cell Viability Assay in HEK293 cells - 16 hour (AID 1224872). The gist of the method:
as §2

Experiment [11] is described as follows: qHTS RealTime-Glo MT Cell Viability Assay in HEK293 cells - 40 hour (AID 1224874). Also: nearly all actives have a fitted effect of over 50% in size. The settings on record: RealTime-Glo luminescence; max response: stronger effect = lower value. The method, boiled down: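 Kinetic, non-lysing viability readout. Seed HEK293 (600/well) with reagent, incubate 5 h at 37 C/5% CO2, pin 23 nL compound in DMSO, incubate at 37 C, read luminescence at 0, 8, 16, 24, 32, 40 h.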

Experiment [12] is described as follows: A CellTox Green Cytotoxicity Assay to monitor cytotoxicity in HEK293 cells - 24 hour (AID 1224875). Also: nearly all actives have a fitted effect of over 45% in size. Also: potency is read from the fitted curve at half-maximal effect. The method, boiled down:
as §3

A short description of experiment [13]: A CellTox Green Cytotoxicity Assay to monitor cytotoxicity in HepG2 cells - 16 hour (AID 1224876). Also: nearly all actives have a fitted effect of over 45% in size. The gist of the method: (§5)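 Cytotoxicity was tracked as dead-cell DNA fluorescence in HepG2 cells treated with test compounds at 37 C; each time-point value comes from one kinetic series spanning 0, 8, 16, 24, 32 and 40 h.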
Experiment [14] is described as follows: qHTS RealTime-Glo MT Cell Viability Assay in HepG2 cells - 32 hour (AID 1224877). Also: nearly all actives have a fitted effect of over 55% in size. The gist of the method: as §1
A short description of experiment [15]: A CellTox Green Cytotoxicity Assay to monitor cytotoxicity in HepG2 cells - 24 hour (AID 1224878). Also: nearly all actives have a fitted effect of over 45% in size. The method, boiled down: as §5
A short description of experiment [16]: A CellTox Green Cytotoxicity Assay to monitor cytotoxicity in HepG2 cells - 40 hour (AID 1224879). Also: nearly all actives have a fitted effect of over 40% in size. The gist of the method:
as §5

Experiment [17] can be described thus: qHTS assay to identify small molecule agonists of H2AX - cell viability counter screen (AID 1224847; calls by dose curve; also: nearly all actives have a fitted effect of over 30% in size; also: potency is read from the fitted curve at half-maximal effect). The method, boiled down:
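Quantitative HTS viability measurement: CHO-K1 wild-type cells in serum (10% FBS) medium, short 3 hr drug exposure at 37C with 0.76% DMSO, CellTiter-Glo luminescent detection.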

Experiment [18] can be described thus: qHTS RealTime-Glo MT Cell Viability Assay in HepG2 cells - 8 hour (AID 1224873). Also: nearly all actives have a fitted effect of over 55% in size. The gist of the method:
as §4

Experiment [19] can be described thus: qHTS assay to identify small molecule antagonists of the estrogen related receptor (ERR) signaling pathway from Tox21 library (AID 1224848). Also: nearly all actives have a fitted effect of over 50% in size. Also: potency is read from the fitted curve at half-maximal effect. The method, boiled down: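 ERR cell line, 2,000 cells/well. 6 h settle, then compound (DMSO) added; 18 h at 37 C; ONE-Glo luminescence after 30 min RT.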
Experiment [20] is described as follows: qHTS assay to identify small molecule agonists of the estrogen related receptor (ERR) signaling pathway from Tox21 library (AID 1224849; calls by dose curve; also: nearly all actives have a fitted effect of over 15% in size). Particulars: ERR reporter cell line, ONE-Glo luciferase, 18 h; at 92.4 µM (top of the series). The gist of the method:
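Luciferase activity in ERR pathway reporter cells served as the agonist readout; exposure lasted 18 h at 37 C, with ONE-Glo detection after 30 min at room temperature.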
% is scaled to controls: 0 for no effect and ±100 for the full control effect.

Thyrotropin receptor (Homo sapiens), sequence (P16473 whole entry, looked up): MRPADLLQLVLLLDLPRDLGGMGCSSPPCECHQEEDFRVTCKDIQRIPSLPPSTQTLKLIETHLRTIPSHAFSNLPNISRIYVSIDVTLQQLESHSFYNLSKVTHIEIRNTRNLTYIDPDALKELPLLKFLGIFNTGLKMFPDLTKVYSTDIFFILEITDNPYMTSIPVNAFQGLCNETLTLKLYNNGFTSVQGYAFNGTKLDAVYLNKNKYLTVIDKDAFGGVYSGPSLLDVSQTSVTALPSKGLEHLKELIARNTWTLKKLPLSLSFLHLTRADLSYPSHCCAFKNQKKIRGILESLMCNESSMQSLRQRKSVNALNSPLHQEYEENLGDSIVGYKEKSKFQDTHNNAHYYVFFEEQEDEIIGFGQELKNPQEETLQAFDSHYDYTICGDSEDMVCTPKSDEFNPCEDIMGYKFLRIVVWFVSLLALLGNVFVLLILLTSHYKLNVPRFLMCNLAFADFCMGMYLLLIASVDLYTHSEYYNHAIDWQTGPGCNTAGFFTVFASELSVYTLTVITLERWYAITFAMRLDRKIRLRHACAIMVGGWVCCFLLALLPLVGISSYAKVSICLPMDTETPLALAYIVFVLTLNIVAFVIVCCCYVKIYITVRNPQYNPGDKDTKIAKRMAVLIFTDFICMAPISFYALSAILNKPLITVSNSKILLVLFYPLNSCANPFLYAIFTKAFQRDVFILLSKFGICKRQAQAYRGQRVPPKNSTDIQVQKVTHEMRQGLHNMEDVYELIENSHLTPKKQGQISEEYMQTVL

Take `CC(C)N(C(=O)SCC(Cl)=C(Cl)Cl)C(C)C`: the Potency in [1] was 30.2 µM (active) and 15.4 µM (active). Further, the Potency entry in [2], in experiment [3], in experiment [5], in experiment [6], in experiment [7] and in [8] was “inactive” in each case. Also, the Potency result in experiment [9], in experiment [10], in experiment [12], in experiment [13], in experiment [14] and in [15] was “inactive” in each case. Besides, the Potency result in [16] was “inactive”. In experiment [4], the compound was classed as inactive. For the same compound, in [11], the max response is -12% (inactive) and 19.1% (inactive).
As to `c1ccc(-c2cccc(-c3ccccc3)c2)cc1`, the Potency result in [1], in experiment [2], in experiment [3], in [17], in experiment [5] and in [6] was “inactive” throughout. In addition, the Potency result in experiment [7], in experiment [8], in experiment [10], in [18], in experiment [12] and in [13] was “inactive” throughout. Moreover, the Potency entry in [14], in [15] and in experiment [16] was “inactive” in each case. The outcome in [4] was inactive.
As for `c1ccc(NNc2ccccc2)cc1`, the Potency entry in [1], in experiment [2], in experiment [17], in experiment [19], in experiment [5] and in experiment [6] was “inactive” in each case. Moreover, the Potency entry in experiment [7], in experiment [8], in [10], in experiment [13], in [14] and in experiment [15] was “inactive” each time. In addition, in [16], the Potency entry was “inactive”. For the same compound, in [4], the compound was called inactive. Moreover, in [20], the activity change, positive = activation was 2.54% (inactive) and 6.77% (inactive). The max response in experiment [11] was -4.96% (inactive) and -2.46% (inactive). Further, in experiment [12], the Potency is 24.5 µM (active).
In the case of `CC(C)C(=O)OCC(C)(C)C(OC(=O)C(C)C)C(C)C` (stereo unspecified), the Potency entry in [1], in [2], in [3], in [17], in experiment [19] and in [5] was “inactive” throughout. Besides, the Potency result in experiment [6], in [7], in experiment [8], in experiment [9], in experiment [10] and in experiment [12] was “inactive” each time. In addition, the Potency entry in experiment [13], in experiment [14], in experiment [15] and in [16] was “inactive” throughout. Moreover, the outcome in [4] was inactive. In experiment [20], the activity change, positive = activation is 5% (inactive) and 0.884% (inactive).
As to `CCC(C)c1cc([N+](=O)[O-])cc([N+](=O)[O-])c1O` (stereo unspecified), the Potency result in experiment [1], in [2], in experiment [5], in [6], in experiment [7] and in experiment [8] was “inactive” each time. For the same compound, the Potency entry in [10], in experiment [12], in experiment [13], in experiment [14], in experiment [15] and in experiment [16] was “inactive” in each case. For the same compound, in experiment [4], the outcome was inactive. For the same compound, the Potency entry in [17] is “inactive and 28.4 µM (active)”; in [19] it was “inactive and 13.7 µM (active)”. The activity change, positive = activation in experiment [20] is -0.756% (inactive) and -61% (inactive). In addition, the max response in [11] was 5.87% (inactive).
Regarding `COP(=S)(OC)Oc1ccc([N+](=O)[O-])cc1`, the Potency entry in experiment [1], in experiment [2], in [3], in [17], in [5] and in experiment [6] was “inactive” in each case. Also, the Potency result in experiment [7], in experiment [8], in experiment [9], in [10], in [12] and in experiment [13] was “inactive” in each case. The Potency entry in experiment [14], in experiment [15] and in experiment [16] was “inactive” in each case. Moreover, the outcome in experiment [4] was inactive. In addition, the max response in experiment [11] was -19% (inactive) and -8.77% (inactive).
